The record followed here is PubChem BioAssay (EPA / NIEHS).

Common to all, as to conditions: mRNA level, 48 h; actives raise or lower the signal
Read-out in test [1]: cysteine-aspartic acid protease (CASP8), CASP8 (gene 841)
As to the kind of experiment: LTEA_HepaRG_CASP8: Life Technologies and Expression Analysis (LTEA) Assay for cysteine-aspartic acid protease (CASP8) using HepaRG (AID 2283480). The essentials:
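HepaRG, 48 h exposure, duplicate wells; 8 conc, half-log from 100 uM, 0.5% DMSO. Serum-free induction medium. CASP8 mRNA by TaqMan qRT-PCR, norm. ACTB/GAPDH/POLR2A; gain/loss fitted vs DMSO.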

Read-out in test [2]: Cytochrome P450 (CYP2B6), CYP2B6 (gene 1555)
As to the kind of experiment: LTEA_HepaRG_CYP2B6: Life Technologies and Expression Analysis (LTEA) Assay for Cytochrome P450 (CYP2B6) using HepaRG (AID 2283481). The essentials: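 Read-out is CYP2B6 mRNA by TaqMan qRT-PCR, normalized to three housekeeping genes and fitted bidirectionally against 0.5% DMSO baseline. Human HepaRG cells received test chemicals for 48 h, top concentration 100 uM, half-log dilutions.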

Read-out in test [3]: Cytochrome P450 2C19 (Homo sapiens) (UniProt P33261)
Briefly: LTEA_HepaRG_CYP2C19: Life Technologies and Expression Analysis (LTEA) Assay for CYP2C19 using HepaRG (AID 2283482). In outline: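 HepaRG, 48 h chemical exposure, 8-pt half-log series from 100 uM in 0.5% DMSO, duplicates. Readout: CYP2C19 mRNA by TaqMan qRT-PCR, housekeeping-normalized. Bidirectional fit vs DMSO baseline; phenobarbital 1mM as induction control.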

Read-out in test [4]: CYP2C8 (gene 1558)
As to the kind of experiment: LTEA_HepaRG_CYP2C8: Life Technologies and Expression Analysis (LTEA) Assay for CYP2C8 using HepaRG (AID 2283483). In outline:
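CYP2C8 mRNA induction or loss, by qRT-PCR normalized to ACTB/GAPDH/POLR2A, is read in HepaRG cells after 48 h treatment. Concentrations run from 100 uM down in half-log dilutions, with 0.5% DMSO as vehicle and baseline.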

Read-out in test [5]: CYP2C9 (gene 1559)
Briefly: LTEA_HepaRG_CYP2C9: Life Technologies and Expression Analysis (LTEA) Assay for CYP2C9 using HepaRG (AID 2283484). In outline: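 Cells plated 48 h, switched to serum-free induction medium, then treated in duplicate for 48 h at eight concentrations (max 100 uM, 0.5% DMSO). RNA then analysed by qRT-PCR for CYP2C9; curves fitted in both directions relative to DMSO.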

Read-out in test [6]: CYP2E1 (gene 1571)
Briefly: LTEA_HepaRG_CYP2E1: Life Technologies and Expression Analysis (LTEA) Assay for CYP2E1 using HepaRG (AID 2283485). The essentials:
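Differentiated HepaRG cells were treated in duplicate for 48 h with chemicals in 0.5% DMSO, from 100 uM downward in half-log dilutions. RNA was then analysed by qRT-PCR for CYP2E1 induction or loss.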

Read-out in test [7]: CYP4A11 (gene 1579)
As to the kind of experiment: LTEA_HepaRG_CYP4A11: Life Technologies and Expression Analysis (LTEA) Assay for CYP4A11 using HepaRG (AID 2283486). In outline:
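CYP4A11 transcript levels were quantified by TaqMan qRT-PCR after HepaRG human liver cells were treated for 48 hours with test chemicals (top 100 uM, half-log dilutions, 0.5% DMSO). Gain or loss of signal was fitted relative to DMSO.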

Read-out in test [8]: DNA damage-inducible transcript 3 (DDIT3), DDIT3 (gene 1649)
As to the kind of experiment: LTEA_HepaRG_DDIT3: Life Technologies and Expression Analysis (LTEA) Assay for DNA damage-inducible transcript 3 (DDIT3) using HepaRG (AID 2283488). In outline: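 Changes in DDIT3 transcript, in either direction relative to 0.5% DMSO vehicle, were quantified by TaqMan qRT-PCR after 48 h chemical exposure of HepaRG cells at 8 concentrations, maximum 100 uM.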

Read-out in test [9]: Pro-epidermal growth factor (Homo sapiens) (UniProt P01133)
Briefly: LTEA_HepaRG_EGF: Life Technologies and Expression Analysis (LTEA) Assay for Epidermal growth factor (EGF) using HepaRG (AID 2283489). The essentials: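 qRT-PCR readout of EGF transcript after 48 h chemical exposure of HepaRG cells; eight concentrations from 100 uM down in half-log steps, duplicate wells, 0.5% DMSO vehicle. Bidirectional curve fitting against DMSO baseline.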

Read-out in test [10]: Cytochrome P450 3A4 (Homo sapiens) (UniProt P08684)
Briefly: LTEA_HepaRG_CYP3A4: Life Technologies and Expression Analysis (LTEA) Assay for CYP3A4 using HepaRG (AID 2283487). The essentials: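 CYP3A4 transcript measured by TaqMan qRT-PCR and normalized to three housekeeping genes after 48 h chemical exposure of human HepaRG cells. Top concentration 100 uM, half-log steps, 0.5% DMSO vehicle; gain or loss fitted against DMSO baseline.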

Molecules are shown by their SMILES. Activity calls are given as the source filed them. Rule for the calls: active = hit-call score of the fitted dose curve at least 0.9, where 1 is the maximum; inactive = score below 0.9.

Sequence of Cytochrome P450 2C19 (Homo sapiens) (P33261 whole entry, looked up): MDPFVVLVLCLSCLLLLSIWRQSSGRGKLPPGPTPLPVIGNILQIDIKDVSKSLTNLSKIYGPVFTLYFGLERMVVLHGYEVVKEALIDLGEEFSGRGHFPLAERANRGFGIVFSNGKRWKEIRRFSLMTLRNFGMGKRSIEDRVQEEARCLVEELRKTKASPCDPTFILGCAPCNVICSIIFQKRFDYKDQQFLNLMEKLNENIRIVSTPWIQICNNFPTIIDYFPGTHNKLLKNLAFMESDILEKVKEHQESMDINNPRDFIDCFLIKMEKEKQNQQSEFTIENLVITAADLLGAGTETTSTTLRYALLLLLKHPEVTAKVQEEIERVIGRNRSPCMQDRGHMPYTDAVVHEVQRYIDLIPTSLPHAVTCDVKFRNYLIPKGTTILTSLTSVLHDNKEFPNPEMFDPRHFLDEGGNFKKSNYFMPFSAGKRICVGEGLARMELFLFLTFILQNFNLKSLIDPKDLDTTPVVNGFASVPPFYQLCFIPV
Sequence of Cytochrome P450 3A4 (Homo sapiens) (P08684 whole entry, looked up): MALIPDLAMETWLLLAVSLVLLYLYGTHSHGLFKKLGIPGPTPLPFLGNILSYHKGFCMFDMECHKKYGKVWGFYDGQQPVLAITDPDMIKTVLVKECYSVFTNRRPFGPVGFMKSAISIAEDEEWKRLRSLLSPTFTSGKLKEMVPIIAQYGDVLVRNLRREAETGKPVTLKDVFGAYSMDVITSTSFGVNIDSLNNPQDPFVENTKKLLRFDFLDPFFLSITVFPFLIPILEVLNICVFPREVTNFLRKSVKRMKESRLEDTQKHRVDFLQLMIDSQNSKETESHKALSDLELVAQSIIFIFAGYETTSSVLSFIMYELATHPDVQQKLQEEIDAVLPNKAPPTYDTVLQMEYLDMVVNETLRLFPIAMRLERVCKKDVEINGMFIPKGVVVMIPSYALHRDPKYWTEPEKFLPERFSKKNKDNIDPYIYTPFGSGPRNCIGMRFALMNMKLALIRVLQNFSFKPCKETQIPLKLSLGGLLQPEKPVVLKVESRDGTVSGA

The AC50 is the midpoint of the concentration-response curve, whichever way the signal moves. Regarding `N#Cc1c(Cl)cccc1Cl`, the result in test [1], in [3], in test [4], in test [5], in test [6] and in test [7] was inactive. Further, the outcome in [8] and in test [9] was inactive. Besides, the AC50 in test [2] was 12.1 µM (active).
In the case of `N#CN=C1SCCN1Cc1ccc(Cl)nc1`, the molecule was classed as inactive in test [1], in test [4], in [5], in [6], in test [7] and in test [8]. Further, the molecule was called inactive in [9]. The AC50 was 28.6 µM (active) in test [2] and 34.1 µM (active) in [3].
As to `COc1cc(Cl)c(OC)cc1Cl`, the call in test [1], in test [4], in test [5], in test [6], in test [7] and in test [10] was inactive. Besides, the result in test [8] and in test [9] was inactive. Also, the AC50 in [2] was 1.23 µM (active).
Regarding `O=C(Nc1ccccc1-c1ccc(Cl)cc1)c1cccnc1Cl`, the call in [1], in test [3], in test [4], in test [5], in [7] and in test [8] was inactive. For the same molecule, in test [9], the result was inactive. In addition, the AC50 is 1.62 µM (active) in [2] and 52.5 µM (active) in test [6].
With `CC(C)NC(=O)N1CC(=O)N(c2cc(Cl)cc(Cl)c2)C1=O`, the molecule was called inactive in [1], in [3], in test [4], in [5] and in test [8]. The results for the AC50 in [2], in [6] and in test [9] were 3.63 µM (active), 13.2 µM (active) and 12.8 µM (active), respectively.
Regarding `Cc1ccc(N=CN(C)C=Nc2ccc(C)cc2C)c(C)c1`, the molecule was called inactive in [1], in test [3], in test [4], in [5], in test [6] and in test [7]. Also, the molecule was called inactive in test [8] and in [9]. In addition, the AC50 in test [2] is 30.3 µM (active).
Take `CC(C)=CC1C(C(=O)OCc2coc(Cc3ccccc3)c2)C1(C)C` (stereo not given): the molecule was classed as inactive in test [1], in [4], in [5], in test [8] and in test [9]. Further, the concentration at half-maximal activity (AC50) in test [2] was 20.1 µM (active); in test [3] it was 15.5 µM (active); in test [6], 39.1 µM (active); in test [7], 50 µM (active).
As for `CC1(C)CCC(=Cc2ccc(Cl)cc2)C1(O)Cn1cncn1` (stereo not given), the outcome in test [1], in test [5], in test [8] and in test [9] was inactive. Besides, the AC50 in [2] is 2.72 µM (active); in test [3], 5.03 µM (active); in test [4] it was 12.6 µM (active); in test [6], 27.1 µM (active); in test [7], 27.8 µM (active).
In the case of `CC1(C)C(C=C(Cl)Cl)C1C(=O)OC(C#N)c1cccc(Oc2ccccc2)c1` (stereo not given), the outcome in test [1], in [4], in test [5], in test [7], in test [8] and in test [9] was inactive. Further, the values for the AC50 in [2], in test [3] and in test [6] were 9.35 µM (active), 23.7 µM (active) and 50.2 µM (active), respectively.
Turning to `CC1(C)CON(Cc2ccccc2Cl)C1=O`, the call in [1], in [5], in test [7], in test [8] and in test [9] was inactive. Also, the AC50 in [2] was 2.45 µM (active); in test [3], 6.15 µM (active); in test [4], 12.8 µM (active); in [6], 31.4 µM (active).
Regarding `O=C(O)c1c(Cl)ccc2cc(Cl)cnc12`, the result in test [1], in [2], in test [3], in test [4], in [5] and in test [6] was inactive. In addition, the call in test [7], in [8] and in test [9] was inactive.
In the case of `CCOc1nc(F)cc2nc(S(=O)(=O)Nc3c(Cl)cccc3Cl)nn12`, the result in test [1], in test [3], in test [4], in [5], in [7] and in test [8] was inactive. Moreover, in [9], the result was inactive. In addition, the figures for the AC50 in test [2] and in [6] were 13.2 µM (active) and 20.3 µM (active), respectively.
As to `Cc1cnc(C2=NC(C)(C(C)C)C(=O)N2)c(C(=O)O)c1` (stereo not given), the outcome in [1], in [2], in test [3], in test [4], in [5] and in [6] was inactive. The outcome in test [7], in test [8] and in test [9] was inactive.
Turning to `CN/C(=N\[N+](=O)[O-])NCc1cnc(Cl)s1`, the outcome in test [1], in test [3], in [4], in [5], in test [7] and in test [8] was inactive. Further, in test [9], the result was inactive. For the same molecule, the AC50 in test [2] was 30.8 µM (active); in test [6], 50 µM (active).
In the case of `CN=C=S`, the molecule was called inactive in test [1], in [2], in test [3], in [4], in test [5] and in test [6]. Also, the outcome in test [7], in [8] and in test [9] was inactive.
For the molecule `CC(C)(C)C(=O)C(Oc1ccc(Cl)cc1)n1cncn1` (stereo not given), the outcome in test [1], in test [5], in [8] and in [9] was inactive. Further, the AC50 was 5.18 µM (active) in [2]; 10.7 µM (active) in test [3]; 15.4 µM (active) in test [4]; 31.1 µM (active) in test [6]; 50 µM (active) in test [7].
On to `CCN(CC)C(=O)C(C)Oc1cccc2ccccc12` (stereo not given), for which the result in [1], in test [4], in [5], in [8] and in test [9] was inactive. The AC50 in [2] was 12 µM (active); in [3], 12.6 µM (active); in test [6] it was 73.5 µM (active); in [7] it was 79.1 µM (active).
In the case of `COCC(C)N(C(=O)CCl)c1c(C)csc1C` (stereo not given), the call in [1], in test [3], in [4], in test [5], in [7] and in [8] was inactive. The AC50 was 2.05 µM (active) in test [2], 64.6 µM (active) in [6] and 50 µM (active) in [9].
Regarding `CCOP(=O)(OCC)Oc1nc(Cl)c(Cl)cc1Cl`, the outcome in test [1], in test [8] and in [9] was inactive. For the same molecule, the AC50 in [2] was 83.6 µM (active); in test [3] it was 80.7 µM (active); in test [4] it was 84.5 µM (active); in [5], 93 µM (active); in [6], 76 µM (active); in test [7], 77.4 µM (active).
